# Experimental data taken from PubChem BioAssay (NCI).
# This is part of a sample that, as a whole, favours compounds with a hit. Of some 83,000 tested, about 20% had one in any assay.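 Negative percent growth values reflect cell death: -40 means 40% of the cells present at the start died, and -100 means all died.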 A number with no mark means an inactive call. The source made the active and inactive calls. The calls were made as follows: active = growth percent below 10; inactive = the rest.
# Key:
# Assay in all cases: NCI-60 one-dose screen, 48 h (100 = growth as untreated, 0 = no growth, -100 = all killed)
# Settings in all cases: 10 µM unless noted
# DU-145 prostate = test system: DU-145 prostate
# K-562 leukemia = test system: K-562 leukemia
# MALME-3M melanoma = test system: MALME-3M melanoma
# MDA-MB-231 breast = test system: MDA-MB-231 breast
# RXF 393 renal = test system: RXF 393 renal
# SF-268 CNS = test system: SF-268 CNS
# SF-295 CNS = test system: SF-295 CNS
# SF-539 CNS = test system: SF-539 CNS
# UACC-257 melanoma = test system: UACC-257 melanoma
# M14 melanoma = test system: M14 melanoma
# HCT-15 colon = test system: HCT-15 colon
# HT29 colon = test system: HT29 colon
# SNB-75 CNS = test system: SNB-75 CNS
# SNB-19 CNS = test system: SNB-19 CNS
# U251 CNS = test system: U251 CNS
# PC-3 prostate = test system: PC-3 prostate
# SK-MEL-5 melanoma = test system: SK-MEL-5 melanoma
# UACC-62 melanoma = test system: UACC-62 melanoma
# LOX IMVI melanoma = test system: LOX IMVI melanoma
# SK-MEL-28 melanoma = test system: SK-MEL-28 melanoma
Structure (SMILES),growth (DU-145 prostate),growth (K-562 leukemia),growth (MALME-3M melanoma),growth (MDA-MB-231 breast),growth (RXF 393 renal),growth (SF-268 CNS),growth (SF-295 CNS),growth (SF-539 CNS),growth (UACC-257 melanoma),growth (M14 melanoma),growth (HCT-15 colon),growth (HT29 colon),growth (SNB-75 CNS),growth (SNB-19 CNS),growth (U251 CNS),growth (PC-3 prostate),growth (SK-MEL-5 melanoma),growth (UACC-62 melanoma),growth (LOX IMVI melanoma),growth (SK-MEL-28 melanoma)
CC1=CCc2ccccc21,111%,94.1%,101%,94.5%,111%,110%,101%,112%,105%,105%,109%,95.7%,83.9%,101%,103%,86.2%,101%,86.2%,105%,104%
CC/C=C(\C)C(CCC)(CN=O)C(=O)OCC (stereo not given),111%,114%,105%,94.8%,123%,105%,112%,98.9%,85.8%,99.3%,99.6%,106%,81.9%,105%,99.3%,98.3%,111%,110%,99.7%,116%
CC(C)C1=NOC(=O)C1=Cc1cn(-c2ccccc2)nc1-c1ccc(Br)cc1,92.9%,43.4%,87.7%,91.5%,70.3%,102%,96.8%,78.5%,100%,76.6%,74.3%,60.3%,65.6%,90.3%,73.7%,82.3%,97.2%,76.1%,26.4%,83.4%
CSc1nc(=S)c2nc(SC)n(-c3ccccc3)c2[nH]1,108%,98.5%,109%,105%,108%,96.4%,105%,103%,96.3%,102%,106%,92.3%,94.8%,100%,93.5%,82.3%,98.5%,90.3%,90.9%,108%
Fc1cc2[nH]ncc2c2c3c(c(-c4cn[nH]c4C(F)(F)F)nc12)C1CCC3C1 (stereo not given),4.96% (active),19.4%,9.41% (active),-5.18% (active),-89.8% (active),3.13% (active),8.79% (active),-32.4% (active),0.635% (active),-6.09% (active),9.48% (active),13%,-4.22% (active),10.1%,4.85% (active),14%,-28.8% (active),-18.5% (active),0.44% (active),-0.348% (active)
N#C/C(=C(/O)CCCO)c1nc2ccccc2c(=O)[nH]1,102%,102%,90.3%,98.5%,87.5%,112%,150%,97.2%,93.9%,105%,103%,108%,80.6%,105%,103%,92.9%,107%,96%,98%,110%
CC1(C)[C@@H](NOCCCN)CC[C@]2(C)[C@H]3C(=O)C=C4[C@@H]5C[C@](C)(C(=O)O)CC[C@]5(C)CC[C@@]4(C)[C@]3(C)CC[C@@H]12,-49.8% [100 µM] (active),-8.83% [100 µM] (active),-100% [100 µM] (active),-88.4% [100 µM] (active),-54.3% [100 µM] (active),-51.8% [100 µM] (active),-56.3% [100 µM] (active),-93.5% [100 µM] (active),-44.5% [100 µM] (active),-20.3% [100 µM] (active),-15% [100 µM] (active),-57.8% [100 µM] (active),-56.5% [100 µM] (active),-54.9% [100 µM] (active),-71.6% [100 µM] (active),-19.6% [100 µM] (active),-51.4% [100 µM] (active),-100% [100 µM] (active),-82.6% [100 µM] (active),-80.7% [100 µM] (active)
Cc1ccc(NC(=O)N[C@@H](Cc2cc(F)cc(F)c2)C(=O)N[C@@H]2C(=O)N3CCC[C@H]3C(=O)N3CCCC[C@H]3C(=O)N[C@@H](C)C(=O)N3C[C@H](C)C[C@H]3C(=O)O[C@H]2C)cc1,28.8%,14.3%,35%,4.01% (active),28.8%,28.8%,18.5%,48.6%,18%,34%,14.7%,30.3%,10.7%,22%,29.8%,16.1%,10.8%,25.8%,38.2%,39.4%
C=C(C)[C@@H]1CC[C@]2(C(N)=O)CC[C@]3(C)[C@H](CC[C@@H]4[C@@]5(C)C/C(=C/c6cccnc6)C(=O)C(C)(C)[C@@H]5CC[C@]43C)[C@@H]12,24.6% [100 µM],6.74% [100 µM] (active),-19.7% [100 µM] (active),0.809% [100 µM] (active),-8.8% [100 µM] (active),39.3% [100 µM],6.69% [100 µM] (active),-14.3% [100 µM] (active),20.8% [100 µM],15.7% [100 µM],14.9% [100 µM],-45.3% [100 µM] (active),40.6% [100 µM],27.8% [100 µM],9.19% [100 µM] (active),11.7% [100 µM],-61.9% [100 µM] (active),-1.04% [100 µM] (active),-41.5% [100 µM] (active),-8.42% [100 µM] (active)
CC1Cc2c(Cl)ncnc2N(C)c2ccc(O)cc21 (stereo not given),108%,89.6%,53.4%,21.1%,32.1%,29.1%,49.7%,34.6%,33.9%,21.9%,67.3%,74.7%,85%,44.4%,36%,31.4%,-78.9% (active),33.8%,11.9%,27.8%
COc1ccc(NCc2cn(-c3ccc(C(=O)O)cc3)nc2-c2ccc(C(=O)O)cc2)cc1C(F)(F)F,96.3%,111%,77.9%,81.8%,89.8%,99.3%,97.2%,86.7%,100%,96.9%,105%,101%,84%,96.4%,93.7%,102%,94.8%,94.3%,97.4%,97.3%
CC(C)(C)c1cc(C(=O)N2CCC(C(=O)NCCN)CC2)cc(C(C)(C)C)c1,116%,103%,95%,90.9%,98.5%,97.8%,101%,98.4%,81%,113%,103%,80.5%,79.4%,88%,88.2%,92.5%,95.4%,89.3%,99.6%,101%
CC1(C)CC[C@]2(C(=O)O)CC[C@]3(C)C(=CC[C@@H]4[C@@]5(C)C/C(=C/c6ccco6)C(=O)C(C)(C)[C@@H]5CC[C@]43C)[C@@H]2C1,-45% [100 µM] (active),10.5% [100 µM],-80.7% [100 µM] (active),-77.9% [100 µM] (active),-68.5% [100 µM] (active),-27.2% [100 µM] (active),-56.2% [100 µM] (active),-83.3% [100 µM] (active),-23.7% [100 µM] (active),-31.5% [100 µM] (active),-38.6% [100 µM] (active),-56.7% [100 µM] (active),-15.6% [100 µM] (active),-9.61% [100 µM] (active),-36.1% [100 µM] (active),-16% [100 µM] (active),-75.8% [100 µM] (active),-89.7% [100 µM] (active),-95.1% [100 µM] (active),-79.5% [100 µM] (active)
CCc1ccc(NC(=O)N[C@@H](Cc2cc(F)cc(F)c2)C(=O)N[C@@H]2C(=O)N3C[C@H](O)C[C@H]3C(=O)N3CCOC[C@H]3C(=O)N[C@@H](C)C(=O)N3C[C@H](C)C[C@H]3C(=O)O[C@H]2C)cc1,42.6%,24.7%,39.4%,16.1%,88.1%,29.1%,81.9%,55.8%,21.5%,84.8%,108%,31.2%,8.76% (active),20.2%,24.8%,14.4%,85%,29.7%,41.6%,39.7%
ClC1=C(Cl)C(Cl)=C(Cl)C1=Cc1ccccc1,-76.4% (active),1.01% (active),-53.7% (active),-21% (active),-91.4% (active),-44.9% (active),-30.1% (active),-43.6% (active),-66.7% (active),-93.1% (active),-55.1% (active),-30.1% (active),-77% (active),-16.8% (active),-50.3% (active),-10.3% (active),-95.8% (active),-77% (active),-91.5% (active),-87.5% (active)
